About 17,000 (5.5%) of roughly 310,000 compounds were called active. Roughly 11% stayed inconclusive and do not appear here. Calls come from the whole dose curve; as a rule, active = well fitted inhibition curve with a large enough effect; inconclusive = small, poorly fitted or top-dose-only effect, or effect the other way; inactive = no such curve, though single readings can be large or run the other way. The entries come from a sample that favours actives as a whole.
% is set by controls: 0 for no effect and ±100 for the full control effect; potency is the fitted concentration of half-maximal effect.

Chain of Nuclear receptor ROR-gamma (Mus musculus) (P51450 whole entry, looked up, the tested form may be a part): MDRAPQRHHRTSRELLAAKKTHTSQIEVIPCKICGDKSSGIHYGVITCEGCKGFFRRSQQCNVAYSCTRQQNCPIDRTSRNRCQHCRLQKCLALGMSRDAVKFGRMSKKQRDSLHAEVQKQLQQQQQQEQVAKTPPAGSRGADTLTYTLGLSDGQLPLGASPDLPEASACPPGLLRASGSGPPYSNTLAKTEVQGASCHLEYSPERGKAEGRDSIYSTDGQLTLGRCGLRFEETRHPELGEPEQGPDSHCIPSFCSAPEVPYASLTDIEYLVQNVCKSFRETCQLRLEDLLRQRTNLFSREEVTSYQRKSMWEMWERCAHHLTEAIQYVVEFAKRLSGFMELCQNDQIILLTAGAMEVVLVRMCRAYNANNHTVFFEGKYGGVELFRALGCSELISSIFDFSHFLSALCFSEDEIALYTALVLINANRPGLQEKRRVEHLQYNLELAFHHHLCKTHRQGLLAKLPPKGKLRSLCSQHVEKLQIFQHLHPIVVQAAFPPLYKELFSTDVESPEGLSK

This assay concerns the target Nuclear receptor ROR-gamma (Mus musculus) (UniProt P51450). In words: qHTS for inhibitors of ROR gamma transcriptional activity. Note: nearly all actives have a fitted effect of over 60% in size. Conditions: Drosophila S2 Gal4-RORgamma UAS-luciferase reporter, 20 h; series mostly up to 53.6 µM; activity change, negative = inhibition: at the top concentration. The gist of the method:
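Schneider cells (Drosophila), stable Gal4 DBD–ROR gamma + UAS-luc; 1 hr cmpd preincubation; Cu2+ induction 700 uM final; 20 hr ambient; luminescence.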
Turning to `Cc1cc(-n2nc(C)cc2C)n2nc(C)c(-c3ccccc3)c2n1`, the “activity change, negative = inhibition” value was -12.8% (inactive).

For `O=C(c1cncc(Br)c1)N1CCN(c2ccc([N+](=O)[O-])cc2)CC1`, the “activity change, negative = inhibition” value is 34.5% (inactive).

Consider `O=c1[nH]nc(CSCc2ccccc2Cl)[nH]1`, for which the “activity change, negative = inhibition” value is 13.7% (inactive).

For the compound `Cc1ccnc2nc(C(=O)Nc3nnc(-c4ccccc4)o3)nn12`, the Potency is 11.2 µM (active).

Regarding `COc1ccc(C(=O)NCCCN2CCOCC2)cc1Br`, the “activity change, negative = inhibition” value was 0.497% (inactive).

In the case of `O=C(Nn1cc(C(=O)N2CCN(c3ccccc3F)CC2)c2ccccc2c1=O)c1cnccn1`, the Potency is 14.1 µM (active).

In the case of `COc1ccc(NC(=S)SC)cc1OC`, the Potency was 20 µM (active).

As to `COc1ccccc1CC(=O)NCCc1c[nH]c2ccccc12`, the “activity change, negative = inhibition” value was 10.5% (inactive).

In the case of `COc1cccc(NC(=O)c2ccc(S(=O)(=O)N(C)C)cc2)c1`, the “activity change, negative = inhibition” value is 27.1% (inactive).

For `COc1ccccc1/C=N\Nc1cc(C)nc(-n2nc(C)cc2C)n1`, the Potency is 0.251 µM (active).

With `COc1ccc(-n2cc(CN(C)Cc3n[nH]c(=O)[nH]3)c(-c3cccc(F)c3)n2)cc1`, the “activity change, negative = inhibition” value was 23% (inactive).

`CC(NC(=O)c1cc2cc(Cl)ccc2oc1=N)c1ccccc1` (stereo unspecified): the “activity change, negative = inhibition” value was -1.8% (inactive).

`Cc1ccc(NC(=S)Nc2ccc(F)cc2)cc1`: the Potency was 11.2 µM (active).

Consider `Nc1ccccc1N`, for which the “activity change, negative = inhibition” value was -35.5% (inactive).

For the compound `Cc1ccc(C)c(NC(=S)NNC(=O)c2csc(C)c2)c1`, the Potency was 3.55 µM (active).

For the compound `CC(C)c1nnc(NC(=O)CCC(=O)N2CCN(c3cccc(Cl)c3)CC2)s1`, the “activity change, negative = inhibition” value was 1.43% (inactive).

On to `Cc1ccc(C(=O)Nc2ccc(NC(=O)c3cccs3)cc2)c(C)c1`, for which the “activity change, negative = inhibition” value was -39.8% (inactive).

With `O=C(c1ccc(Br)o1)N1CCN(CCOc2ccccc2)CC1`, the “activity change, negative = inhibition” value was -19.1% (inactive).

On to `Cc1cccc(C(=O)Nc2ccccc2N2CCN(c3ccc(F)cc3)CC2)c1`, for which the “activity change, negative = inhibition” value was 11.7% (inactive).

Turning to `NS(=O)(=O)c1ccccc1NC(=O)c1c(O)c2ccccc2[nH]c1=O`, the “activity change, negative = inhibition” value is -12% (inactive).

Turning to `COCCN(C(=S)Nc1cccc(Cl)c1C)C(C)c1ccco1` (stereo unspecified), the Potency was 7.94 µM (active).

On to `COc1ccc(CC(=O)Nc2nc3n(n2)C(c2ccccc2)CC(=O)N3)cc1OC` (stereo unspecified), for which the “activity change, negative = inhibition” value was -4.03% (inactive).

`CCOC(=O)C1=C(C)Nc2nc3ccccc3n2C1c1cccs1` (stereo unspecified): the Potency was 5.62 µM (active).

As to `COc1cc(NC(=O)C2=C(C)OCCS2)c(Cl)cc1C(=O)NCCN1CCN(C)CC1`, the “activity change, negative = inhibition” value is -16.1% (inactive).

`CCCS(=O)(=O)Nc1ccc(-c2cn3c(n2)SCC3)cc1`: the “activity change, negative = inhibition” value was 5.34% (inactive).

In the case of `O=C1C2CCCN2C(=O)N1CCCCN1CCN(c2cccc(C(F)(F)F)c2)CC1` (stereo unspecified), the “activity change, negative = inhibition” value was -13.4% (inactive).

As for `Cc1cccc(C(=O)N2CCC(c3nc4ccccc4s3)CC2)c1`, the “activity change, negative = inhibition” value is 36.4% (inactive).

`CCN1CCN(C(=O)C2CCCN(S(=O)(=O)c3ccc(OC)c(OC)c3)C2)CC1` (stereo unspecified): the “activity change, negative = inhibition” value was -7.37% (inactive).

Consider `COC(=O)c1cc(NC(=O)c2ccco2)ccc1N1CCOCC1`, for which the “activity change, negative = inhibition” value was 9.85% (inactive).

As for `CC(=O)Nc1ccc(NC(=O)CN2CCCC(C)C2)c(Cl)c1` (stereo unspecified), the “activity change, negative = inhibition” value was 27.2% (inactive).

As for `Cc1ccc(S(=O)(=O)NCC(=O)N2CCOCCOCCOCCOCC2)cc1`, the “activity change, negative = inhibition” value was -12.4% (inactive).

With `Cn1c(C(=O)NCCc2ccsc2)cc2c(=O)n(C)c3ccccc3c21`, the “activity change, negative = inhibition” value was 27% (inactive).

In the case of `Cc1cccc(-c2cc(=O)c3cc(C)ccc3o2)c1`, the “activity change, negative = inhibition” value is -18.1% (inactive).

`CCc1ccc(S(=O)(=O)Nc2cc3c(cc2N2CCCCC2)n(C)c(=O)c(=O)n3C)cc1`: the “activity change, negative = inhibition” value was 0.731% (inactive).

On to `O=C(c1cc2cc(Br)cc(Br)c2oc1=O)N1CCOCC1`, for which the “activity change, negative = inhibition” value was -31.5% (inactive).

In the case of `Cc1cc(C)cc(NC(=S)NCCc2c[nH]c3ccccc23)c1`, the Potency was 7.08 µM (active).

The values above are taken from PubChem BioAssay AID2551 (National Center for Advancing Translational Sciences (NCATS), 2010).
